From PubChem BioAssay
VP16 counter: Gal4-VP16 reporter inhibition counter-screen. Drosophila S2 Gal4-VP16 UAS-luciferase, luminescence, 20 h. AID 2546. hit rate 3.5% among 310,000. Potency, µM (doses to about 53.6 µM), usual class: inhibitors;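 further: Gal4-VP16 expression switched on by copper sulfate through the metallothionein promoter; nearly all actives have a fitted effect of over 50% in size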
PKM2 act: increases activity of human pyruvate kinase M2; P14618; purified PKM2, Kinase-Glo ATP luminescence, activation; response scale: 0% is enzyme alone, no compound; Potency, µM (series often up to 57.5 µM), hits mostly activators; hit rate 0.34% among 260,000; AID 1631; further: nearly all actives have a fitted effect of over 55% in size
Target sequence (P14618 whole entry, looked up): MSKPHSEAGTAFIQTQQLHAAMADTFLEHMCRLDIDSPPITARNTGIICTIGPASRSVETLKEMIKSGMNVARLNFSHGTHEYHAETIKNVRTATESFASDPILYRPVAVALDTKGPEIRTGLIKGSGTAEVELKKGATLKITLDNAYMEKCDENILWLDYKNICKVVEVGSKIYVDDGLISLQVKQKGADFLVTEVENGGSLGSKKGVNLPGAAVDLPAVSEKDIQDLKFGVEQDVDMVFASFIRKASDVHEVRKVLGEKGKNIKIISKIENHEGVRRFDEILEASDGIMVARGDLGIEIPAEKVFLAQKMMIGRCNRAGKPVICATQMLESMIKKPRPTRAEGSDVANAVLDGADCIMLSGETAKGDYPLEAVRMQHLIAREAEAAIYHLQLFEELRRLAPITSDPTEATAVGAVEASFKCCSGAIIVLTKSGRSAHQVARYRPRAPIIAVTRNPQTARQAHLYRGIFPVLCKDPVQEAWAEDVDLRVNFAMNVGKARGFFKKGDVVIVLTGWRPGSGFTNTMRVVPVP
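Purified hPK-M2 (>95% pure) converted ADP (0.1 mM final) to ATP with 0.5 mM PEP in 50 mM imidazole pH7.2, KCl, MgCl2, Tween 20, BSA; 1 h at room temperature. ATP detected by Kinase-Glo luminescence.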
RORg inh: blocks mouse ROR gamma transcriptional activity; Drosophila S2 Gal4-RORgamma UAS-luciferase reporter, 20 h; hit rate 5.4% among 310,000; AID 2551; Potency, µM (series often up to 53.6 µM), hits mostly inhibitors; further: nearly all actives have a fitted effect of over 60% in size
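Using a luciferase readout, inhibitors were identified by reduced reporter activity in Drosophila cells coexpressing a copper-inducible Gal4–ROR gamma fusion and UAS-driven Photinus luciferase, incubated 20 hr after 700 uM copper sulfate.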
CtBP-E1A inh: CtBP/E1A binding inhibition; hit rate 0.49% among 340,000; activity change, % (test concentration not listed); AID 651724; AlphaScreen GST-E1A/His-CtBP binding, 1536-well; hits give low values; in the data active means activity change below about -65%; inconclusive means mostly about -30% to -63%
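Homogeneous bead-based format: GST-tagged E1A captured on glutathione donor beads, His-tagged CtBP on nickel acceptor beads; compounds precede bead addition by 2 h at 37 °C.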
Six1-Eya2 inh: Six1/Eya2 interaction inhibition; Q15475+O00167; AlphaScreen GST-Six1/His-Eya2 binding, biochemical; hits give low values; activity change, % (concentration not given with the values); hit rate 0.56% among 360,000; AID 651725; in the data active means activity change below about -65%; inconclusive means mostly about -30% to -63%
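Homogeneous AlphaScreen proximity assay pairing GST-Six1 with His-tagged Eya2 (added as 5X mix: 250 nM and 500 nM) in 50 mM Tris pH 8.0, 300 mM NaCl, 1 mM TCEP. Glutathione donor and nickel acceptor beads; 1 h, 37 °C, dark.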
Numbers stand for hits; 0 = inactive; ? = inconclusive; - = no result given; ! = repeats disagree; [ ] = dose if it differs, or a comment. Compounds with a hit are over-represented: about 5.6% of the library has one in this group of screens. Unless noted, the call rests on the fitted dose curve; in most records, active means well fitted curve in the direction sought with a large enough effect; inconclusive means small, poorly fitted or top-dose-only effect, or another doubt; inactive means no such curve, though single readings can be large; an effect the other way counts as inactive or inconclusive.

SMILES	VP16 counter	PKM2 act	RORg inh	CtBP-E1A inh	Six1-Eya2 inh
CCCCc1ccc(NC(=S)NCc2ccccc2OC)cc1	0[10 µM]	0	2µM	0	0
CC1C(=O)N2CCCc3cc(NC(=O)c4ccccc4Br)cc1c32 (stereo unspecified)	-	-	-	0	0
CN1CCN(C(=S)NC(=O)/C=C/c2ccccc2)CC1	?	0	11.2µM	0	0
CCOC(=O)/C(=N/Nc1ccccc1)Sc1nnnn1-c1ccc(C)cc1	0	0	?	0	0
Cc1ccc(C(=O)Nc2nnc(C)s2)cc1	0	0	10µM	0	0
O=c1[nH]c2cc3ccccc3cc2nc1C(F)(F)F	0	0	0	0	0
COc1ccc(/C=N/Nc2ccc(C(=O)O)cc2)cc1OC	0.447µM	0	1.58µM	0	0
Cc1cc(C(=O)CCl)c(C)n1-c1c(C)n(C)n(-c2ccccc2)c1=O	?	0	?	0	0
CCC(=O)Nc1ccc(-c2cc(-c3ccccc3)nc(-c3ccc(NC(=O)CC)cc3)n2)cc1	7.1µM	0	8.9µM	0	0
O=C(c1ccccc1)N1N=C(C(F)(F)F)CC1(O)c1ccccc1O (stereo unspecified)	13µM	0	8.9µM	-	0
COc1ccc(-c2nc(=S)c3ccc4ccccc4c3[nH]2)cc1	?	0	5.6µM	0	0
COc1c(Cl)cnn(-c2ccc(C)cc2)c1=O	0	0	0	0	0
Cc1cc(C)cc(NC(=O)/C=C/c2ccc([N+](=O)[O-])s2)c1	0	0	0	0	0
Cc1nc(NC(=O)C2CC2)sc1C(=O)Nc1ccccc1	0	0[11.5 µM]	?	0	0
NNc1nc(Nc2ccc([N+](=O)[O-])cc2)nc(N2CCCCCC2)n1	16µM	0	?	-	0
O=C(Nc1cccc(C(=O)O)c1)/C(=C\c1cccc([N+](=O)[O-])c1)NC(=O)c1ccc(Br)cc1	-	-	-	0	0
COc1ccccc1/C=C/C(=O)NCC(=O)N/N=C/c1ccccc1	0	0	0	0	0
N#Cc1ccc(CN2CC[C@@]3(CCCN(S(=O)(=O)c4ccccc4)C3)C2)cc1	0	-	0	-	-
O=C(/C=C/c1ccc(O)c(O)c1)c1ccc(S(=O)(=O)N2CCCCCC2)cc1	?	0	13µM	0	0
CCCCN(CCCC)S(=O)(=O)c1ccc(OC)c2ncccc12	0	0	0	0	0
COCCCNC(=O)CNC(=S)N(Cc1ccccc1F)C1CCCCC1	0	0	0	0	0
CCCCN1CCC[C@H]1CNC(=O)c1cc(C#N)c2ccccc2c1OC	0	-	0	-	-
O=C1NCC(Nc2ccc(Br)cc2)C(=O)N1 (stereo unspecified)	-	-	-	0	0
Cc1cccc(-n2c(CCc3ccccc3)nnc2SCC(=O)c2ccccc2)c1	11µM	0	?	0	0
CCn1c(O)c(N=NC(=S)NCC2CCCO2)c2ccccc21 (stereo unspecified)	1.8µM	0	0.28µM	-	0
SMILES	VP16 counter	PKM2 act	RORg inh	CtBP-E1A inh	Six1-Eya2 inh
COc1ccccc1/C=C\C(=O)NCC(=O)N/N=C/c1ccc(O)cc1O	0	0	0	-74	-80
CC(C)Oc1ccc(/C=N/NC(N)=S)cc1	2.8µM	0	5µM	0	0
CCOC(=O)N1CCN(/[N+]([O-])=N/Oc2ccc([N+](=O)[O-])cc2[N+](=O)[O-])CC1	7.08µM!	-	8.91µM	-	-
Cc1nc2cnc(N3CCOCC3)nc2n(C[C@H]2CCCO2)c1=O	0	-	0	-	-
CCC(NC(=O)C1(C)CC1(Br)Br)c1ccc(C)cc1 (stereo unspecified)	0	0	0	0	0
O=c1nc(N2CCCC2)nc(N2CCCC2)[nH]1	0	0	0	0	0
FC(F)(F)c1ccc(/C=N/n2c(COc3ccccc3)n[nH]c2=S)cc1	0	-	?	0	0
Cc1c(Cl)ccc2c(C(=O)NC(C)c3ccncc3)cc(-c3ccncc3)nc12 (stereo unspecified)	13µM	0	?	-	-
CC(=O)/C(=N\Nc1cccc(Cl)c1)Sc1cccc2cccnc12	?	0	3.2µM	0	0
Cc1cccc(N(Cc2ccccc2)C(=O)c2cc(S(=O)(=O)N3CCOCC3)ccc2Cl)c1	-	-	-	0	0
COc1ccc(CCCc2nc3ccccc3[nH]2)cc1	0	0	0	0	0
Cc1cccc(C)c1NC(=O)CNC(=O)CNC(=O)c1ccc2c(c1)OCO2	-	-	-	0	0
S=C(Nc1nc2c(s1)CCCC2)NC1CC1	1.8µM	0	1.3µM	0	0
O=C(NCCc1ccco1)C(=O)NCC1OCCCN1S(=O)(=O)c1ccccc1 (stereo unspecified)	0	0	0	0	0
CC(=O)Nc1ccc(-c2csc(NNC(=O)c3ccccc3)n2)cc1	0	0	8.9µM	-	0
CN(CC(=O)Nc1cccc(F)c1)C(=O)/C=C/c1cn(Cc2ccccc2)nc1-c1cccnc1	-	-	-	0	0
COC(=O)c1sc(NC(=S)NC(=O)c2cccc(C)c2)nc1C	?	0	4µM	0	0
CC(/C=N/n1c(-c2ccc(C)cc2)n[nH]c1=S)=C\c1ccco1	2.8µM	0	2.8µM	0	0
CCC(=O)Nc1ccccc1C(=O)OCC(=O)c1ccccc1	0	0	10µM	0	0
CCCn1nnc(NC(=S)NC(=O)c2cccs2)n1	5.6µM	0	2µM	0	0
O=C(O)c1cc(-c2c[nH]c3ccccc23)nc2cc3ccccc3cc12	0	0	5µM	-	-
O=S(=O)(c1ccc(NC(=S)N/N=C/c2cccc(Oc3ccccc3)c2)cc1)N1CCOCC1	0	0	0.89µM	0	0
Cc1cc(C=C2C(=O)c3ccccc3C2=O)c(C)n1-c1ccccc1	16µM	0	0.063µM	0	0
CC[C@H]1C(Nc2ccccc2)C[C@@H]2CCN3C(=O)CC[C@H]1[C@H]23 (stereo partly specified)	-	-	-	0	0
CC1=C(C(=O)OCc2ccccc2)C(c2ccccc2[N+](=O)[O-])NC(=O)N1C (stereo unspecified)	-	0	-	-	0
SMILES	VP16 counter	PKM2 act	RORg inh	CtBP-E1A inh	Six1-Eya2 inh
CCc1nc2ccccc2n1CCc1ccccc1	0	0	8.9µM	0	0
Cc1ccc(C(=O)Nc2nc(=O)n(C)s2)cc1	11µM	0	8.9µM	0	0
CCCC[C@]12Cc3cc(C#N)ccc3C(O1)c1c(c3cc(F)ccc3oc1=O)O2	0[10 µM]	0[11.5 µM]	0[10 µM]	-	-
CN(c1ccccc1)S(=O)(=O)c1ccc(C(=O)Nc2nccs2)cc1	?	0	0	0	0
Cc1oc(/C=N/NC(=O)CN(c2ccccc2Cl)S(C)(=O)=O)cc1Br	0	0	0	0	0
COc1cc(C2CC(=O)Oc3cc(C)c(Br)c(C)c32)cc(OC)c1OC (stereo unspecified)	5.62µM	-	?	0	0
COC(=O)c1ccc(/C=C/C(=O)OCC(=O)Nc2sccc2C(N)=O)cc1	-	-	-	-69	?
Fc1ccccc1NC(=S)NCc1ccc(Cl)cc1	?	0	11µM	0	0
Clc1ccc2nc(-c3ccccc3)cn2c1	?	-	11.2µM	0	0
O=C(O)/C=C/C(=O)Nc1ccccc1C(=O)OCC(=O)c1ccc2c(c1)OCCO2	8.91µM	0	7.94µM	0	0
COc1ccc(CNc2ccc(S(N)(=O)=O)cc2)c(OC)c1OC	20µM	0	?	0	0
CN(C)C(=S)Nc1cccc(C(F)(F)F)c1	0	0	0	0	0
CNC(=O)NC(=S)NC(=O)c1ccc(OC)cc1	0	?	11µM	0	0
FC(F)(F)c1nc2nccnc2[nH]1	-	-	-	0	0
